# Screens (PubChem BioAssay)
# p53ts 32C kill: p53ts cell cytotoxicity, permissive temperature; Potency, µM (highest dose often 46.1 µM), actives largely listed as cytotoxic; H1299-p53A138V at 32C, ATP luminescence viability, 24 h; hit rate 0.93% among 130,000; further: nearly all actives have a fitted effect of over 55% in size
#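 H1299-p53 A138V cells (temperature-sensitive p53) exposed 24 h to up to 46 uM compound at 32C, where p53 is wild-type in conformation. Viability read as ATP luminescence and normalised to DMSO and 100 uM tamoxifen. AC50 fitted with the Hill equation.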
# p53ts 39C tox: p53ts cell cytotoxicity, nonpermissive temperature; H1299-p53A138V viability at 39C, ATP luminescence, 24 h; Potency, µM (highest dose often 46.1 µM), usual class: cytotoxic; hit rate 1.5% among 130,000; AID 902; further: nearly all actives have a fitted effect of over 55% in size
# Luciferase inh: blocks Photinus pyralis firefly luciferase activity; P08659; purified firefly luciferase, luminescence, 8 min; Potency, µM (series often up to 57.1 µM), actives largely listed as inhibitors; hit rate 2.2% among 72,000; AID 411; further: nearly all actives have a fitted effect of over 40% in size
# Target sequence (P08659 whole entry, looked up): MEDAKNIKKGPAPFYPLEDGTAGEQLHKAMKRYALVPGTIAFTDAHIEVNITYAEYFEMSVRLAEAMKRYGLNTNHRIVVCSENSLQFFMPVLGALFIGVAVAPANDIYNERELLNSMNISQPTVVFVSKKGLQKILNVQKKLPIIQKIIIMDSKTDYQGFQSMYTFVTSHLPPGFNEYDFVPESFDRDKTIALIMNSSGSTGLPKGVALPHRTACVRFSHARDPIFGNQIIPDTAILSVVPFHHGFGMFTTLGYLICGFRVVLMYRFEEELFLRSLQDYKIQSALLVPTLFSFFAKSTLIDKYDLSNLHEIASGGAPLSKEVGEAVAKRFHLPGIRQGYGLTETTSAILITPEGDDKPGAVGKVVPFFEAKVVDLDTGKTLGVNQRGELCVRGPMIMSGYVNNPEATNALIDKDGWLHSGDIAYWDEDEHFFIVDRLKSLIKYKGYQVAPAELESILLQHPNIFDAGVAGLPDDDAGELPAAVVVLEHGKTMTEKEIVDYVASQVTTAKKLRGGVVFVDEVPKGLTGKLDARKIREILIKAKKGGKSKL
#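 Inhibition of light generation by firefly luciferase from ATP and luciferin was profiled with concentration-response curves per sample, ATP held at 10 uM within the enzyme's linear range. Plates were read by luminescence after an 8-minute ambient incubation.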
# Hits are given with their value; i = inactive; ? = inconclusive; nt = not tested or not shown; ! = repeats disagree; [ ] = dose if it differs, or a comment. Sampled rows, rich in hits. Any-hit rate of the full collection: about 2.6%. The call rests on the fitted dose curve; in most records, active means well fitted curve in the direction sought with a large enough effect; inconclusive means small, poorly fitted or top-dose-only effect, or another doubt; inactive means no such curve, though single readings can be large; an effect the other way counts as inactive or inconclusive.
SMILES,p53ts 32C kill,p53ts 39C tox,Luciferase inh
COC(=O)c1ccc(COC(=O)c2ccccn2)cc1,i,i,25µM
Cc1oc2ccc(O)c(CN3CCCCCC3)c2c1C(=O)Nc1cccc(Cl)c1C,i,16µM,nt
NNc1c(C(N)=O)c2c(N)ncnc2n1[C@@H]1O[C@H](CO)[C@@H](O)[C@@H]1O,nt,nt,i[11.4 µM]
CC1=NN=C(c2ccc(N)cc2)c2cc3c(cc2C1)OCO3,i,i,2µM!
O=C1CCCN1CC#CCN1CCCC1,i,i,25µM!
Cc1c(Cl)cccc1NC(=O)CN1C(=O)C(C)N=C(c2ccccc2)c2ccccc21 (stereo unspecified),i,i,nt
C=C[C@@H]1CN2CC[C@H]1C[C@H]2[C@@H](O)c1ccnc2ccccc12,nt,nt,i[11.4 µM]
COc1ccc(/C=C/C(=O)Nc2ccc(C)cc2)cc1,?,i,nt
CCC1CN(C)CCC1(OC(C)=O)c1ccccc1 (stereo unspecified),i,i,nt
CC(=O)N1C[C@@H]2C[C@H](C1)c1cccc(=O)n1C2,nt,nt,i[11.4 µM]
Cc1oc(-c2cccc(Cl)c2)nc1CN1CCC(C(=O)NCCCN2CCN(c3cccc(Cl)c3)CC2)CC1,i,10µM,nt
CC(C)(C)c1cc(C#N)cc(Br)c1OP(=O)(Oc1c(Br)cc(C#N)cc1C(C)(C)C)c1ccccc1,i[9.22 µM],i[9.22 µM],i[11.4 µM]
COc1cc2c(cc1O)CCN[C@H]2C,nt,nt,i[11.4 µM]
Cc1nc2cc(C(F)(F)F)ccc2n1C1CCN(Cc2nnnn2Cc2ccc3c(c2)OCO3)CC1,i,20µM,i
Cc1oc(-c2ccccc2Cl)nc1CN1C(=O)CN=C(c2ccccc2)c2cc(Cl)ccc21,i,i,nt
CN1C[C@@H](CS(=O)(=O)N(C)C)C[C@H]2c3cccc4c3c(cn4C)C[C@@H]21,i,i,i
CCN1C[C@@]2(C)CC[C@H](O)[C@@]34[C@@H]5C[C@H]6[C@H](O)[C@@H]5[C@](O)(C[C@@H]6OC)[C@H](C[C@@H]23)[C@H]14,nt,nt,i[11.4 µM]
CCN(CC)CCCN=Cc1c(O)n(Cc2ccc(F)cc2)c(=O)[nH]c1=O,i,i,13µM
O=C(CCl)c1ccccc1,i[1.84 µM],i,nt
CO[C@@H](C)[C@](O)(C(=O)OC1=CCN2CC[C@H](O)[C@H]12)C(C)C,nt,nt,i[11.4 µM]
Cc1nc2cc(C(F)(F)F)ccc2n1C1CCN(Cc2nnnn2Cc2cccs2)CC1,i,i,i
C[C@@H](Cc1cccc(C(F)(F)F)c1)NCCCc1ccccc1,i,25µM,i
O=C(CN1CCCC1=O)N1CCOCC1,i,i,i
CCCCCC[C@H]1C(=O)O[C@@H](C)[C@H](NC(=O)c2cccc(NC=O)c2O)C(=O)O[C@@H](C)[C@@H]1OC(=O)CC(C)C,nt,nt,i[11.4 µM]
CCc1ccccc1Nc1nn2c(=O)c3ccc(C(=O)Nc4cc(C)cc(C)c4)cc3nc2s1,3.2µM,4µM,nt
SMILES,p53ts 32C kill,p53ts 39C tox,Luciferase inh
Cc1ccccc1Cn1cccc(C(=O)Nc2nc3ccccc3s2)c1=O,i,10µM,nt
O=C(Nc1nc2ccccc2s1)c1cccn(Cc2ccccc2)c1=O,i,?,nt
C[C@@H]1O[C@H](O[C@H]2C[C@@H](O)[C@]3(CO)[C@H]4[C@H](O)C[C@]5(C)[C@@H](C6=CC(=O)OC6)CC[C@@]5(O)[C@H]4CC[C@]3(O)C2)[C@@H](O)[C@H](O)[C@H]1O,nt,nt,i[11.4 µM]
CC(=O)Oc1c2c(c(CC=C(C)C)c3c1C(=O)C1=CC4CC5C(C)(C)OC(C/C=C(\C)C(=O)O)(C4=O)[C@]15O3)OC(C)(CCC=C(C)C)C=C2 (stereo partly specified),4µM,4µM,nt
C[C@@]12CC[C@H](O[C@@H]3O[C@H](CO)[C@@H](O)[C@H](O)[C@@H]3O)C[C@@H]1CC[C@H]1[C@H]2CC[C@@]2(C)[C@@H](C3=CCOC3=O)CC[C@]12O,i[9.22 µM],i[9.22 µM],i[11.4 µM]
CCN(CC)C(=O)N[C@@H]1C=C2c3cccc4[nH]cc(c34)C[C@@H]2N(C)C1,nt,nt,i
CCN(CC)CCCN=Cc1c(O)n(CCc2ccc(OC)c(OC)c2)c(=O)[nH]c1=O,i,i,i
CC(=O)Oc1ccc(/C=C/c2cc(OC(C)=O)cc(OC(C)=O)c2)cc1,7.9µM,6.3µM,nt
COC(=O)c1ccccc1C(=O)OC,i[1.84 µM],i,nt
C[C@@]12CC[C@H](O)C[C@@H]1CC[C@H]1[C@H]2C[C@@H](O)[C@]2(C)[C@@H](C3=CC(=O)OC3)CC[C@@]12O,nt,nt,i[11.4 µM]
COC(=O)/C(C)=C\CC12OC(C)(C)C3CC(C=C4C(=O)c5c(OC)c6c(c(CC=C(C)C)c5OC431)OC(C)(CCC=C(C)C)C=C6)C2=O (stereo unspecified),4µM,6.3µM,nt
CCOC(=O)c1ccc(NC(=O)c2cccn(Cc3ccccc3F)c2=O)cc1,i,?,nt
CN1CC[C@@]2(c3cccc(O)c3)Cc3nc4ccccc4cc3C[C@H]2C1,i,i,25µM
